Experimental data: article PMC5540273 (PLoS ONE, 2017)

tested on: T1, BIKE; settings: concentration: 1 μM, replicates: in singlicate; n = 1
T1 construct: gene BMP2K
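Also: KINOMEscan kinase panel screen.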

| Structure (SMILES) | %Inh |
| --- | --- |
| CN1CCC(n2cnc(-c3ccc(F)cc3)c2-c2ccnc(NC3CCNCC3)n2)CC1 [SB-229482] | 0% |
| COc1ccc(NC(=O)c2ccc(-c3cc(-c4nnc(C)o4)ccc3C)cc2)cc1 [GW595885] | 14% |
| Cl.c1ccc(Cn2ccc3cc(Nc4ncnc5ccccc45)ccc32)cc1 [GW275568] | 13% |
| Nc1nccc2scc(-c3ccc4c(c3)CCN4C(=O)Cc3cc(F)ccc3F)c12 [GSK2587663] | 10% |
| C[C@@H]1CCN(C(=O)CO)C[C@@H]1N(C)c1ncnc2[nH]ccc12 | 19% |
| FC(F)(F)c1cc(Nc2nccc(-c3c(-c4ccc(Cl)cc4)nn4ncccc34)n2)ccc1Cl [GW829351] | 0% |
| O=C(Nc1ccccc1)Nc1ccc(Oc2ccc3nccn3n2)cc1 | 0% |
| Clc1ccc(-c2cc(-c3c[nH]nc3-c3ccccn3)ccn2)cc1 [GW681251] | 23% |
| CCCc1ccc(S(=O)(=O)NC2CCN(c3ccnc(Nc4ccc(OC)cc4)n3)C2)cc1 (stereo not shown) [GSK1379737] | 0% |
| O=C(Nc1n[nH]c2nc(-c3ccco3)c(Br)cc12)c1ccc(CN2CCCC2)cc1.O=C(O)[C@H](O)[C@@H](O)C(=O)O [SB-742352] | 0% |
| CCC(CC)(CC)n1cnc2c(N)ncnc21 [SKF-97620] | 0% |
| Clc1cc(Nc2ncnc3cc[nH]c23)ccc1OCc1ccccn1 | 0% |
| CCn1c(-c2ccncc2)nc2cnccc21 [SB-735216] | 8% |
| Cl.Cl.c1ccc(-c2cc3ccncc3cc2OC2CCNCC2)cc1 [GSK1122999] | 27% |
| O=c1cc(N2CCOCC2)nc2n(Cc3cccc(Cl)c3)ccn12 [GSK2296823] | 20% |
| COc1ccc(Nc2nccc(N3CCC(NC(=O)c4cccc(NC(C)=O)c4)C3)n2)cc1 (stereo not shown) [GSK1379732] | 0% |
| Cc1ccc(O)cc1Nc1cc(C(F)(F)F)nc2ccc(-c3ccncc3)cc12 [GW630823] | 7% |
| O=C(NCCCN1CCCC1=O)c1cnc(NCc2cc(Cl)ccc2Cl)nc1NC1CCNCC1 | 4% |
| COc1cc2ncnc(Nc3ccc(OCc4ccccc4Br)c(Cl)c3)c2cc1OC.Cl [GI261590] | 5% |
| Cc1cccc(-c2nc(Nc3ccc4[nH]nnc4c3)c3ccccc3n2)n1 [GW867587] | 0% |
| CC(=O)Nc1n[nH]c2ncc(-c3ccccc3)cc12 [SB-548492] | 7% |
| COC(=O)c1c(-c2ccccc2)c2cc(Cl)ccc2c(=O)n1Cc1ccc(S(C)(=O)=O)cc1 | 0% |
